# Experimental data taken from PubChem BioAssay (EPA / NIEHS).
# Inconclusive results are not listed. Calls of active or inactive are those of the source. The calls were made as follows: active = hit-call score of the fitted dose curve at least 0.9, where 1 is the maximum; inconclusive = response in the unintended direction; inactive = score below 0.9.
# Biological target: human Phosphodiesterase 10 (PDE10), PDE10A (gene 10846) (UniProt Q9Y233)
# Test: NVS_ENZ_hPDE10: NovaScreen (NVS) Enzymatic Assay for human Phosphodiesterase 10 (PDE10) (AID 2283195)
# Outline: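 Fluorescence readout after mobility-shift separation of substrate and product, 1 h reaction with recombinant human enzyme. Single-concentration duplicates at 25 uM, then concentration-response up to 50 uM for chemicals reaching threshold; DMSO baseline.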
# Sequence of human Phosphodiesterase 10 (PDE10), PDE10A (gene 10846) (Q9Y233 whole entry, looked up): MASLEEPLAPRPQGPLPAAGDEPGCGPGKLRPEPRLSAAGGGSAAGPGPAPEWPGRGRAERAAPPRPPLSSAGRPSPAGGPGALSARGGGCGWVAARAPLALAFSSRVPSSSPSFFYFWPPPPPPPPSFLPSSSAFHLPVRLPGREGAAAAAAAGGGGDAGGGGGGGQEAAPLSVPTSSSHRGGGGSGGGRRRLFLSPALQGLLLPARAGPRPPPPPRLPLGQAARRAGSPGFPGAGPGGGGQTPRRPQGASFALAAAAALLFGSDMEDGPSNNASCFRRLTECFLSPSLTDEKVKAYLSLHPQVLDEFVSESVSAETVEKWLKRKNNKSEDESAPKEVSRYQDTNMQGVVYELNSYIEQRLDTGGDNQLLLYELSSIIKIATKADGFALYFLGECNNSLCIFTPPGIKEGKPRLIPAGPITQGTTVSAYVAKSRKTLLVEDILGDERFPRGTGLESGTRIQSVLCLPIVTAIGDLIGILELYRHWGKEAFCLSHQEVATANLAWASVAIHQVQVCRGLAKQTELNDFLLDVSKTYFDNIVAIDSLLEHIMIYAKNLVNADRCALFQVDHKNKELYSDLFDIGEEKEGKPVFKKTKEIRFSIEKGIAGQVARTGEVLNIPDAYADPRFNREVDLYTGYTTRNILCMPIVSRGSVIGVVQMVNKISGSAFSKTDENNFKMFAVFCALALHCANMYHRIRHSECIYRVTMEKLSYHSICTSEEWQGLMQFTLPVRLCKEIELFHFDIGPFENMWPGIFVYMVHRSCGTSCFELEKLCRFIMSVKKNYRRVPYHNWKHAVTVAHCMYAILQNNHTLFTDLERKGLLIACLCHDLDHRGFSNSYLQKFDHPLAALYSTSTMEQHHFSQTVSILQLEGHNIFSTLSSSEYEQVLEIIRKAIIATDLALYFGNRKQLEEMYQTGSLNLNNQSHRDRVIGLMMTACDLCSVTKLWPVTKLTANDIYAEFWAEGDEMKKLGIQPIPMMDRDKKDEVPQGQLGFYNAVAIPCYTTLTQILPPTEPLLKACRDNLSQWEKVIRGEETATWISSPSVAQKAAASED
Compound,AC50,outcome
Cn1cccc1,5.59 µM (active),–
C=CC(=O)O[C@H]1C[C@@H]2CC[C@@]1(C)C2(C)C,3.57 µM (active),–
CC(=O)OC1CCCCC1,–,inactive
CC(=O)OC(C)c1ccccc1 (stereo not drawn),–,inactive
CCCCCC1=CCCC1=O,–,inactive
C=C(C)C1CC=C(C)C(OC(C)=O)C1 (stereo not drawn),–,inactive
CCCCOCC(C)O (stereo not drawn),–,inactive
CC1(C)C(=O)N(CO)C(=O)N1CO,46.5 µM (active),–
CCN(CC)c1cccc(C)c1,–,inactive
O=C1CCCCCCCCCCCN1,–,inactive
CCC1(C)C(=O)N(Cl)C(=O)N1Cl (stereo not drawn),20.7 µM (active),–
[Cl][Sc]([Cl])[Cl],1.67 µM (active),–
O=C1CCCCCCCCCCC1,–,inactive

# Biological target: human Phosphoinositide 3-kinase alpha (PI3Ka), PIK3CA (gene 5290) (UniProt P42336)
# Test: NVS_ENZ_hPI3Ka: NovaScreen (NVS) Enzymatic Assay for human Phosphoinositide 3-kinase alpha (PI3Ka) (AID 2283196)
# Outline: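 Duplicate single-point screen (25 uM), then singleton dose-response (max 50 uM) for compounds meeting the threshold. Cell-free kinase reaction, 1 h; fluorescent mobility-shift readout.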
# Sequence of human Phosphoinositide 3-kinase alpha (PI3Ka), PIK3CA (gene 5290) (P42336 whole entry, looked up): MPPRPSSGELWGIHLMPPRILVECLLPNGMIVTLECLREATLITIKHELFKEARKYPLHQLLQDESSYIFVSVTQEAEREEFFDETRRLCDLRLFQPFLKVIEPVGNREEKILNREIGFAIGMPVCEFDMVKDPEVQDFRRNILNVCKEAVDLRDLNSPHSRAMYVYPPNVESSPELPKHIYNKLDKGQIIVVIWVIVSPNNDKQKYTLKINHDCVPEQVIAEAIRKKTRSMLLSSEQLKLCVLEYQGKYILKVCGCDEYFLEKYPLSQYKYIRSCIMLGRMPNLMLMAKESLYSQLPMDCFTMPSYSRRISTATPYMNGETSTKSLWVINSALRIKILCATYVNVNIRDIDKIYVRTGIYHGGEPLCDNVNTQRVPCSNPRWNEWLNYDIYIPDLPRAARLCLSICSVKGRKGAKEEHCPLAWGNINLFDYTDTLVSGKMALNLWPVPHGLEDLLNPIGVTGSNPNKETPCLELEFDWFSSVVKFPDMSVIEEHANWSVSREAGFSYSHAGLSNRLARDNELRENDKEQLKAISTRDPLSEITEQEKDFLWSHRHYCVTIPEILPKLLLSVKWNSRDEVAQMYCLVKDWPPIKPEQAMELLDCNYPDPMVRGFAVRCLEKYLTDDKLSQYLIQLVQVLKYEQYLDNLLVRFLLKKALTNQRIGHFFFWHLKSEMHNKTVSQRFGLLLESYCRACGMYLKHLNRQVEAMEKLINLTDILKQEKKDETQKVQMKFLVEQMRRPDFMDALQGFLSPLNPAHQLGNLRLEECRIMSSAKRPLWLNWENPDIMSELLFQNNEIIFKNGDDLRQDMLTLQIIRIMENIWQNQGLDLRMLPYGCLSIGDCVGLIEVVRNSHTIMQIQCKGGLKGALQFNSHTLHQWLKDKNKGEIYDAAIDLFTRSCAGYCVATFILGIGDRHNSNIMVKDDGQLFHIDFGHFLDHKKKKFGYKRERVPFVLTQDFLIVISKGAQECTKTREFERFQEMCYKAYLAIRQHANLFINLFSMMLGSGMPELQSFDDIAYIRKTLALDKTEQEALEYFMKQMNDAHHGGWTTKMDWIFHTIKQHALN
Compound,outcome,AC50
Oc1ccc(/C=C/c2cc(O)cc(O)c2)cc1,inactive,–
CC(=O)OC(C)c1ccccc1 (stereo not drawn),inactive,–
C=C(C)C1CC=C(C)C(OC(C)=O)C1 (stereo not drawn),–,25 µM (active)
CO[Si](CCCS)(OC)OC,–,39 µM (active)
C=CC(=O)OCC(C)OCC(C)OCC(C)OC(=O)C=C (stereo not drawn),inactive,–
O=C1CCCCCCCCCCC1,inactive,–

# Biological target: guinea pig Opioid, Kappa 1 Receptor (OpiateK), OPRK1 (gene 100135587) (UniProt P41144)
# Test: NVS_GPCR_gOpiateK: NovaScreen (NVS) G Protein-Coupled Receptor Assay for guinea pig Opioid, Kappa 1 Receptor (OpiateK) (AID 2283252);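 also: active means reduced radioligand binding relative to DMSO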
# Outline: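 Radioligand binding to kappa opioid receptor in guinea pig cerebellar membranes, read by filtration and scintillation at 2 h. Compounds first tested in duplicate at 25 uM, then actives in concentration series; signal loss fitted against DMSO.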
# Sequence of guinea pig Opioid, Kappa 1 Receptor (OpiateK), OPRK1 (gene 100135587) (P41144 whole entry, looked up): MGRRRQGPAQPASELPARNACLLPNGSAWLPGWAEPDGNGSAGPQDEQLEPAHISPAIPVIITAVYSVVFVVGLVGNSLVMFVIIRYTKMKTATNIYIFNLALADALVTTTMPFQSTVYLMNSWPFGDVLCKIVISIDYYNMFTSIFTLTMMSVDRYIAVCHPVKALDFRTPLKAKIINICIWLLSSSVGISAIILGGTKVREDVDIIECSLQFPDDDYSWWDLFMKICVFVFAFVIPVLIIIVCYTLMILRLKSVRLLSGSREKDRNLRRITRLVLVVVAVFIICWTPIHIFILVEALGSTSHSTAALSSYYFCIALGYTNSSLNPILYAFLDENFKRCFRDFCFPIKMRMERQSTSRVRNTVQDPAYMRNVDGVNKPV
Compound,AC50,outcome
CCOC(=O)C1=NN(c2ccc(Cl)cc2Cl)C(C)(C(=O)OCC)C1 (stereo not drawn),14.3 µM (active),–
COC(OC)(C(=O)c1ccccc1)c1ccccc1,13.6 µM (active),–
CC1=CC=C(C(C)C)CC1,–,inactive
CC(C)[N+](C)(CCOC(=O)C1c2ccccc2Oc2ccccc21)C(C)C,11.1 µM (active),–
